Screen size: about 16,000 compounds; about 5,100 (32%) were called active. Roughly 25% stayed inconclusive and do not appear here. The list shows a part of the results. A number with no mark means an inactive call. Calls follow the shape of the dose curve; as a rule, active = well fitted curve in the direction sought with a large enough effect; inconclusive = small, poorly fitted or top-dose-only effect, or effect the other way; inactive = no such curve, though single readings can be large or run the other way.
Biological target: Cytochrome P450 3A4 (Homo sapiens) (UniProt P08684)
Assay: Cytochrome panel assay with activity outcomes
Conditions: recombinant CYP, pro-luciferin dealkylation, luminescence, p450-cyp3a4; series mostly up to 57.1 µM; activity, negative = inhibition: at the top concentration
% is scaled to controls: 0 for no effect and ±100 for the full control effect.

Cytochrome P450 3A4 (Homo sapiens), sequence (P08684 whole entry, looked up): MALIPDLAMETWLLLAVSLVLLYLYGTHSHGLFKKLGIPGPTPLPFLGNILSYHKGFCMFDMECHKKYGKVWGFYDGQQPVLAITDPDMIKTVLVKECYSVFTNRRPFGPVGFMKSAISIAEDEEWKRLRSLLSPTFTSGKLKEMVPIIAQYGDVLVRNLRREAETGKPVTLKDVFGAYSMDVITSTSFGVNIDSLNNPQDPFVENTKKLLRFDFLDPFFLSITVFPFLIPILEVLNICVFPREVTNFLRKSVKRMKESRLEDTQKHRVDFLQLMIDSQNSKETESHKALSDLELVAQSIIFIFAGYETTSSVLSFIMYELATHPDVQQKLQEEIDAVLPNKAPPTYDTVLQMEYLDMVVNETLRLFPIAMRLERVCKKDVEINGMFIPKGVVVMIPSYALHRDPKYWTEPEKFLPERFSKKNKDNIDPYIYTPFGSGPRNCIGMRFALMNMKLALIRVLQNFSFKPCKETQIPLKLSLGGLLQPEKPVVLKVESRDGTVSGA

Row | Structure (SMILES) | activity, negative = inhibition | AC50
1 | CCn1c(SCc2ccc(C)cc2)nnc1-c1nn(-c2ccccc2)ccc1=O | – | 8.91 µM (active)
2 | COc1cccc(NC(=O)COC(=O)c2c3c(nc4ccccc24)CCC(C)C3)c1 (centres undefined) | – | 3.55 µM (active)
3 | O=C(N/N=C/c1cccnc1)c1ccc([N+](=O)[O-])cc1 | -24.7% | –
4 | COc1ccccc1-c1cc(Nc2ccc(F)cc2)ncn1 | -29.9% | –
5 | O=C(NCCCc1ccccc1)c1cccs1 | -26.4% | –
6 | O=C(O)c1cccc(OCCO)c1 | -12.1% [at 11.4 µM] | –
7 | CCn1c2ccccc2c2cc(NC(=O)C/C(C)=N/NC(=O)c3ccccc3N)ccc21 | – | 7.08 µM (active)
8 | Cc1sc2ccccc2[n+]1CCC(=O)O | -6.82% [at 11.4 µM] | –
9 | COCC(=O)N1CCC2(CC1)CN(C(=O)Nc1cccc(C#N)c1)C2 | -6.1% | –
10 | N#CCCn1c(=O)c(-c2ccc(Cl)cc2)nc2cnc(N3CCOCC3)nc21 | -6.31% | –
11 | CCCCc1ccc(-c2csc(/C(C#N)=C/c3ccc(C)o3)n2)cc1 | – | 12.6 µM (active)
12 | Cc1nc2cnc(Oc3ccccc3)nc2n(C)c1=O | -6.94% | –
13 | OC[C@H](S)CS | -9.69% [at 11.4 µM] | –
14 | O=C(NCc1ccccc1Cl)C1CCN(S(=O)(=O)N2CCC3(CC2)OCCO3)CC1 | – | 14.1 µM (active)
15 | COc1ccc(/C=C/C(=O)Nc2nc(C)cc(C)n2)cc1OC | 2.05% [at 2.29 µM] | –
16 | CN(C)S(=O)(=O)Nc1ccccn1 | -8.58% [at 11.4 µM] | –
17 | COc1ccc(NC(=O)c2cccs2)c([N+](=O)[O-])c1 | – | 14.1 µM (active)
18 | CC(=O)N/N=C/c1cc([N+](=O)[O-])ccc1OCCOc1ccccc1 | 3.61% | –
19 | O=C(O)Cc1ccc2c(c1)N(S(=O)(=O)c1cccc(C(F)(F)F)c1)CC(C(=O)O)O2 (centres undefined) | -7.46% [at 2.29 µM] | –
20 | COc1cccc(-c2ccc3ncnc(NCc4ccc(OC)cc4OC)c3c2)c1 | – | 2.51 µM (active)
21 | CC(NC(=O)c1ccc(Cn2cc([N+](=O)[O-])cn2)o1)c1ccccc1 (centres undefined) | – | 25.1 µM (active)
22 | CC(=O)c1c(C)nc(-c2ccccc2)n1O | -11% | –
23 | O=C(c1ccco1)N1CCC[C@@]2(CCN(c3ccccc3)C2)C1 | – | 12.6 µM (active)
24 | CC1(C)OCC([C@H](O)C2=CCCCC2=O)CO1 | -7.04% [at 11.4 µM] | –
25 | CN(C)S(=O)(=O)c1nc(Cl)c2[nH]cnc2n1 | -5.34% [at 11.4 µM] | –

Row | Structure (SMILES) | activity, negative = inhibition | AC50
26 | CN(C(=S)Nc1ccccc1F)C1(c2ccccc2Cl)CCCCC1=O (centres undefined) | -21.2% [at 2.29 µM] | –
27 | N/N=C1/CC(=O)NC(=O)N1 | -21.1% [at 11.4 µM] | –
28 | O=C(CN(c1ccccc1)S(=O)(=O)c1ccccc1[N+](=O)[O-])NN=C1CCCCCCC1 | 14.3% | –
29 | NCc1ccc(C(=O)O)cc1 | -14.2% [at 11.4 µM] | –
30 | CCOC(=O)C(CC)(CC)C(=O)/C=C/c1ccc(Br)cc1 | -13.8% | –
31 | COc1ccc(S(=O)(=O)N(CC(=O)N2CCCC2)Cc2ccccc2)cc1 | – | 4.47 µM (active)
32 | COc1cccc(C2=NOC(C(=O)Nc3cccnc3)C2)c1 (centres undefined) | – | 12.6 µM (active)
33 | COc1ccc2[nH]cc(CCNc3ncncc3-c3ccccc3Cl)c2c1 | – | 0.398 µM (active)
34 | O=c1c[n+](CCCC[n+]2cc(=O)o[nH]2)[nH]o1 | -11.2% [at 11.4 µM] | –
35 | C=CCN1C(=O)CN=C1Nc1ccccc1 | -22.2% | –
36 | COc1cccc(-c2nccc(N(C)Cc3ccco3)n2)c1 | – | 20 µM (active)
37 | COc1ccc(OC)c(CNC(=O)CCNC(=O)Cn2ccc3ccccc3c2=O)c1 | 5.01% [at 2.29 µM] | –
38 | CN1CCN(c2ncnc3ccc(-c4ccccc4Cl)cc23)CC1 | – | 5.01 µM (active)
39 | Cc1ccc2nc(-c3ccccc3)cc(C(=O)NCCCn3ccnc3)c2c1 | – | 0.562 µM (active)
40 | COc1cccc(C(=O)NNC2=CC(=O)CC(C)(C)C2)c1 | 3.39% [at 2.29 µM] | –
41 | CCNc1ncc2ncc(=O)n(C[C@H]3CCCO3)c2n1 | -21% | –
42 | COc1cccc(Nc2ncc3nc(C)c(=O)n(C4CC4)c3n2)c1 | – | 6.31 µM (active)
43 | COC(=O)C(C)(C(=O)OC)c1ccc([N+](=O)[O-])cn1 | -3.67% | –
44 | COc1ccccc1CN1CCCC2(CCN(S(C)(=O)=O)CC2)C1 | -21.3% | –
45 | c1ccc2c(NC3CC3)nc(-c3ccoc3)nc2c1 | – | 3.98 µM (active)
46 | Cc1ccc(NC(=O)NNC(=O)Cn2nc(-c3ccccc3)c(-c3ccccc3)c(C#N)c2=O)cc1 | 26.4% [at 0.457 µM] | –
47 | CSc1nc(C)c(CCOC(=O)c2ccccc2)c(=O)[nH]1 | -7.57% | –
48 | CCCCc1c(O)nc(SCCN(C)C)n(-c2ccccc2)c1=O | -3.84% | –
49 | CCOC(=O)N1CCC(NC(=O)CCC(=O)N2CC(C)Oc3ccc(C)cc32)CC1 (centres undefined) | – | 8.91 µM (active)
50 | CCOc1cc(/C=C2/C(=N)N3C=CSC3=NC2=O)ccc1OCCCOc1ccccc1C | – | 15.8 µM (active)

Row | Structure (SMILES) | activity, negative = inhibition | AC50
51 | CC1CCN(C(=O)Nc2ccc3nsnc3c2)CC1 | -28.8% | –
52 | COc1cccc(Cn2c(=O)c(-c3cn(C)c4ccccc34)nc3cnc(N4CCOCC4)nc32)c1 | -10.8% | –
53 | Cc1ccccc1-c1cncnc1NCc1ccccc1 | – | 0.316 µM (active)
54 | O=C(CSc1nnc(-c2ccccn2)n1Cc1ccco1)Nc1ccc2c(c1)OCO2 | – | 0.891 µM (active)
55 | O=C(O)CCCCCNC(=O)c1ccncc1 | -1.26% | –
56 | CCCC/C=C/C(NC(=O)c1ccccc1)c1ccccc1 (centres undefined) | – | 15.8 µM (active)
57 | COc1ccc(S(=O)(=O)n2ccc(-c3cnc(-c4ccccc4)s3)n2)cc1 | – | 3.98 µM (active)
58 | O=C(c1ccccc1)N1CCSC1=S | -18.4% | –
59 | COc1cccc(-c2cncnc2-n2ccnc2)c1 | – | 0.316 µM (active)
60 | CSc1nsc(SC)c1C(=O)Nc1ccc(C)cc1 | – | 7.94 µM (active)
61 | COc1ccc([C@H](O)c2ccccn2)cc1 | -5.07% [at 11.4 µM] | –
62 | COc1ncc2nc(-c3ccc(F)cc3)c(=O)n(C)c2n1 | – | 20 µM (active)
63 | CCOc1ccc(C(Nc2ccc(C)cc2)P2(=O)OCC(C)(C)CO2)cc1 (centres undefined) | – | 3.98 µM (active)
64 | O=C(O)CC12C[C@H]3C[C@@H](CC(O)(C3)C1)C2 | -10.4% [at 11.4 µM] | –
65 | C[n+]1cn(CC(O)COCc2ccccc2)c2ccccc21 (centres undefined) | -0.486% | –
66 | O=C(O)CCN1C(=S)CSC1=S | -22% [at 11.4 µM] | –
67 | Cc1ccc(C)c(C(=N)c2ccccc2Cc2ccccc2)c1 | – | 3.98 µM (active)
68 | O=C(O)CSc1cc(-c2ccccc2)nc2ccccc12 | -1.98% [at 11.4 µM] | –
69 | Cc1ccc(S(=O)(=O)N2CCN(S(C)(=O)=O)C2)cc1 | -0.447% [at 11.4 µM] | –
70 | CS(=O)c1ccccc1-c1nc(-c2cc(C(F)(F)F)cc(C(F)(F)F)c2)no1 (centres undefined) | 15.3% [at 2.29 µM] | –
71 | O=c1ccc(-c2ccccc2)n[nH]1 | -16.6% [at 11.4 µM] | –
72 | O=C(O)[C@H]1[C@H](C(=O)O)[C@H](C(=O)O)C[C@@H]1C(=O)O | -3.42% [at 11.4 µM] | –
73 | CCCN1C(=O)/C(=C/c2ccc(C)s2)SC1=Nc1ccc(OC)cc1 | – | 14.1 µM (active)
74 | COC(=O)[C@@H]1C[C@H]1[C@@H](NC(=O)c1cc(C)nn1C)c1ccccc1 | – | 10 µM (active)
75 | COc1cc(/C=N/NC(=O)c2cccnc2)ccc1OC(=O)c1ccco1 | – | 14.1 µM (active)

Row | Structure (SMILES) | activity, negative = inhibition | AC50
76 | C=C(C)c1cccc(C(C)(C)NC(=O)Nc2cc(C)ccc2OC)c1 | – | 10 µM (active)
77 | COC(=O)c1[nH]c2cc(OC)ccc2c1NC(=O)CCN1CCSCC1 | 1.53% [at 2.29 µM] | –
78 | O=C(O)c1ccc(Cc2ccccc2C(=O)O)cc1 | -8.32% [at 11.4 µM] | –
79 | C[C@@H](C(=O)NCc1ccc(S(C)(=O)=O)cc1)[C@H]1C[C@]1(C)[C@H](NC(=O)OCc1ccccc1)c1ccccc1 | – | 3.16 µM (active)
80 | Cc1nc2ccccc2nc1-c1ccc(N=[N+]([O-])c2ccc(-c3nc4ccccc4nc3C)cc2)cc1 | 3.4% [at 11.4 µM] | –
81 | CS[C@]12C(=O)C[C@]3(C)[C@@H](CC[C@@]3(O)C(=O)CO)[C@@H]1CCC1=CC(=O)CC[C@]12C | -14.7% [at 11.4 µM] | –
82 | COc1ccc(-n2c(=O)c(-c3cccc(Cl)c3)nc3cncnc32)cc1 | – | 12.6 µM (active)
83 | C[N+](C)(C)CC[N+]1(C)Cc2c(Cl)c(Cl)c(Cl)c(Cl)c2C1 | -12.8% | –
84 | CCNC(=S)NNC(=O)c1cccc(Br)c1 | -9.08% | –
85 | C#CCSc1nnc(-c2sc(-c3ccccc3)nc2C)n1C | – | 1 µM (active)
86 | COc1ccc(C2=NOC(C(=O)Nc3ccc(C(C)=O)cc3)C2)cc1OC (centres undefined) | – | 8.91 µM (active)
87 | Cc1noc(C)c1C(=O)N1CCC2(CCN(Cc3nccs3)CC2)CC1 | -15.6% | –
88 | CN(C)c1ccc(N=Cc2nc(-c3ccccc3)oc2O)cc1 | – | 14.1 µM (active)
89 | Cc1ccccc1-c1nc(Nc2ccncc2)c2ccccc2n1 | – | 6.31 µM (active)
90 | COc1ccc(C(=O)NCS(=O)(=O)c2ccc(C)cc2)cc1 | – | 14.1 µM (active)
91 | Cc1ccc(OCC(=O)NC2=NCCS2)cc1 | -22.5% [at 11.4 µM] | –
92 | Cc1cccc(NC(=S)NNC(=O)CCn2cc(C)cn2)c1 | 17% | –
93 | C=CCSc1nc2ccccc2c(=O)n1Cc1ccco1 | -25.8% [at 11.4 µM] | –
94 | CCOc1c2ccc(C(=O)NCc3ccc(OC(F)(F)F)cc3)cc2nn1CC | -2.81% [at 2.29 µM] | –
95 | NNC(=O)CCc1ccc2ccc3ccccc3c2c1 | – | 0.398 µM (active)
96 | CN1CCN(c2ccc([N+](=O)[O-])cc2NC(=O)c2ccccc2Cl)CC1 | 13% | –
97 | Cc1onc(-c2ccccc2Cl)c1C(=O)NCC(=O)O | -12.3% | –
98 | O=C(NN=C1c2ccccc2-c2ccccc21)c1ccccn1 | – | 14.1 µM (active)
99 | C/C(CCN1CCc2nc(-c3ccccc3)c(-c3ccccc3)cc2C1)=N\OC[C@@H](O)COCc1ccco1 | – | 3.16 µM (active)

Reference: PubChem BioAssay AID1851 (National Center for Advancing Translational Sciences (NCATS), 2009)
